# Assay results as given in PubChem BioAssay (NCATS).
# Where “and” joins values, the source holds several entries; their conditions need not be identical. Identical values can stand only once. A number with no mark means an inactive call. Results filed as inconclusive are left out. Entries that show only a call come without a potency. Calls of active or inactive are those of the source. Unless noted, calls come from the whole dose curve; as a rule, active = well fitted inhibition curve with a large enough effect; inconclusive = small, poorly fitted or top-dose-only effect; inactive = flat fitted curve, though single readings scatter.
# Key:
# [1] = target: Ubiquitin carboxyl-terminal hydrolase 1 (Homo sapiens) (UniProt O94782); test: Inhibitors of USP1/UAF1: Pilot qHTS (AID 504865); details: purified USP1/UAF1, Ub-rhodamine cleavage fluorescence; series mostly up to 114 µM;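 note: rhodamine fluorescence freed from ubiquitin-rhodamine substrate followed over time; top concentration of the series differs between compounds; nearly all actives have a fitted effect of over 35% in size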
# Sequence of Ubiquitin carboxyl-terminal hydrolase 1 (Homo sapiens) (O94782 whole entry, looked up): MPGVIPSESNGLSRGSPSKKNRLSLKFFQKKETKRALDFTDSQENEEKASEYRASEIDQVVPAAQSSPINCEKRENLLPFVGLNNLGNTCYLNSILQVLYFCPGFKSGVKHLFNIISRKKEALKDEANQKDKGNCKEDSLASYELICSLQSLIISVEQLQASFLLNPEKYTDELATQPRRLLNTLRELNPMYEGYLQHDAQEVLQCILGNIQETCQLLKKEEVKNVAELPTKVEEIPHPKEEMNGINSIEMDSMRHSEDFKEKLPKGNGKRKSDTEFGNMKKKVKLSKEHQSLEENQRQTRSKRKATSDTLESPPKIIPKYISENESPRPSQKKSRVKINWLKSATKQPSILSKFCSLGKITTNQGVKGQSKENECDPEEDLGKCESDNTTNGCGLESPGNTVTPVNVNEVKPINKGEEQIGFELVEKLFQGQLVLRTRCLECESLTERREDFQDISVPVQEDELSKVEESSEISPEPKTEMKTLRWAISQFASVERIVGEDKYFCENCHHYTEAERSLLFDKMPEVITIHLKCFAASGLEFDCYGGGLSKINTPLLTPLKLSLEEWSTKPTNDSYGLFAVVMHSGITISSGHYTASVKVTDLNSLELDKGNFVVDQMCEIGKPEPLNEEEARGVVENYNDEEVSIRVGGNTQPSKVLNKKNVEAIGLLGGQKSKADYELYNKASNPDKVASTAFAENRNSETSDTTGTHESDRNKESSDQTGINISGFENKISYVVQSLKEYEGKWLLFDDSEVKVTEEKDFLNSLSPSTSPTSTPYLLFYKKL
# Procedure, shortened: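 Deubiquitinase activity followed as kinetic rhodamine fluorescence release from 150 nM Ub-Rho. 1 nM USP1/UAF1 with compound, after 15 min room-temperature preincubation, in HEPES pH 7.8 buffer containing TCEP, EDTA, BSA and Tween-20.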
# [2] = target: DNA dC->dU-editing enzyme APOBEC-3G (Homo sapiens) (UniProt Q9HC16); test: qHTS for inhibitors of Vif-A3G interactions: Validation (AID 588379); details: Vif-A3G protein interaction assay; series mostly up to 46.1 µM
# Sequence of DNA dC->dU-editing enzyme APOBEC-3G (Homo sapiens) (Q9HC16 whole entry, looked up): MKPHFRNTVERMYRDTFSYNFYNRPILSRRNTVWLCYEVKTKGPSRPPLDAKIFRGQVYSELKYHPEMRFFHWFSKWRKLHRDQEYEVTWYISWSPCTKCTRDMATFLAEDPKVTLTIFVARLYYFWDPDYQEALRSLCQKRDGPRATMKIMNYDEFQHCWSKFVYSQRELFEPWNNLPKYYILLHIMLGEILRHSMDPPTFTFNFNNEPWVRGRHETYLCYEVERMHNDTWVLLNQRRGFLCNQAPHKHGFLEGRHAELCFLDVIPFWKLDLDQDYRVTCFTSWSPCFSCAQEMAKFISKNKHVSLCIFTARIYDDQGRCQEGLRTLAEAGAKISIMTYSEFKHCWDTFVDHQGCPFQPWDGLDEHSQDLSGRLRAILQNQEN
# Procedure, shortened: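 Yellow fluorescence (Ex 488, Em 500-530) of Vif-coexpressing HeLa A3G-eYFP cells, scanned by Acumen cytometer, reports blocked A3G degradation. Cells plated at 700/well overnight at 37 deg C before compound addition, then a further overnight compound incubation at 37 deg C.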
# [3] = target: Estrogen receptor (Homo sapiens) (UniProt P03372); test: qHTS assay for small molecule antagonists of estrogen receptor alpha signaling (AID 588513; active = well fitted curve in the direction sought with a large enough effect in the signal ratio, with a control signal flat, not every such curve was filed as active; the % refers to the signal ratio); details: ER-alpha-UAS-bla HEK293, beta-lactamase ratio, antagonist mode; series mostly up to 76.9 µM
# Sequence of Estrogen receptor (Homo sapiens) (P03372 whole entry, looked up): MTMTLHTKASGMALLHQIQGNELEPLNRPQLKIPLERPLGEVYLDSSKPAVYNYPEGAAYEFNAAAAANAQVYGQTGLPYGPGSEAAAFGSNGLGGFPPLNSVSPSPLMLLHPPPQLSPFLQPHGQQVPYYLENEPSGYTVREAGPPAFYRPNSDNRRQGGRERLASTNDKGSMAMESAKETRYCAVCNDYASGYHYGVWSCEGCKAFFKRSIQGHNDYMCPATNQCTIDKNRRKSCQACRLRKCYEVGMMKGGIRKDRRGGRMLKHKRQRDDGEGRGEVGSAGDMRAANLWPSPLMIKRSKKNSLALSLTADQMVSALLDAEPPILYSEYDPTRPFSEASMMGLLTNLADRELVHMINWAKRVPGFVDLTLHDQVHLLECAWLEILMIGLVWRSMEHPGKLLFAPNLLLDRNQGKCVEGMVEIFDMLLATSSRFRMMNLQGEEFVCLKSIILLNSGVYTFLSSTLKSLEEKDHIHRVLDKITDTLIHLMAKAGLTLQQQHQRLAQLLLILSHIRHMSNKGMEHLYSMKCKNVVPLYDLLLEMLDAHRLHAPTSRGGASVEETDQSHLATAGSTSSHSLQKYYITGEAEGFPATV
# Procedure, shortened: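 Antagonist mode: inhibition of 0.5 nM 17-beta-estradiol-driven beta-lactamase reporter in HEK 293 ER-alpha-UAS-bla cells, 18 h at 37C, CCF4 readout after 2 h at RT. Normalised to estradiol and DMSO; titration fitted to Hill.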
# [4] = target: Estrogen receptor (Homo sapiens) (UniProt P03372); test: qHTS assay for small molecule agonists of estrogen receptor alpha signaling (AID 588514; calls by dose curve; note: nearly all actives have a fitted effect of over 70% in size); details: ER-alpha-UAS-bla HEK293, beta-lactamase ratio, 18 h, percent of full estradiol response, vehicle zero; series mostly up to 76.8 µM
# Procedure, shortened: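 Fluorescence from CCF4 cleavage reports ER-alpha-driven beta-lactamase expression in HEK 293 cells treated 18 hrs at 37 C. Data normalized to 17-beta-estradiol (20 nM) and DMSO, fitted to Hill equation.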
# [5] = target: Androgen receptor (Homo sapiens) (UniProt P10275); test: qHTS assay for small molecule agonists of androgen receptor signaling (AID 588515; active = well fitted curve in the direction sought with a large enough effect in the signal ratio, with a control signal flat; the % refers to the signal ratio); details: AR-UAS-bla HEK293, beta-lactamase ratio, agonist 16 h; stronger effect = higher value
# Sequence of Androgen receptor (Homo sapiens) (P10275 whole entry, looked up): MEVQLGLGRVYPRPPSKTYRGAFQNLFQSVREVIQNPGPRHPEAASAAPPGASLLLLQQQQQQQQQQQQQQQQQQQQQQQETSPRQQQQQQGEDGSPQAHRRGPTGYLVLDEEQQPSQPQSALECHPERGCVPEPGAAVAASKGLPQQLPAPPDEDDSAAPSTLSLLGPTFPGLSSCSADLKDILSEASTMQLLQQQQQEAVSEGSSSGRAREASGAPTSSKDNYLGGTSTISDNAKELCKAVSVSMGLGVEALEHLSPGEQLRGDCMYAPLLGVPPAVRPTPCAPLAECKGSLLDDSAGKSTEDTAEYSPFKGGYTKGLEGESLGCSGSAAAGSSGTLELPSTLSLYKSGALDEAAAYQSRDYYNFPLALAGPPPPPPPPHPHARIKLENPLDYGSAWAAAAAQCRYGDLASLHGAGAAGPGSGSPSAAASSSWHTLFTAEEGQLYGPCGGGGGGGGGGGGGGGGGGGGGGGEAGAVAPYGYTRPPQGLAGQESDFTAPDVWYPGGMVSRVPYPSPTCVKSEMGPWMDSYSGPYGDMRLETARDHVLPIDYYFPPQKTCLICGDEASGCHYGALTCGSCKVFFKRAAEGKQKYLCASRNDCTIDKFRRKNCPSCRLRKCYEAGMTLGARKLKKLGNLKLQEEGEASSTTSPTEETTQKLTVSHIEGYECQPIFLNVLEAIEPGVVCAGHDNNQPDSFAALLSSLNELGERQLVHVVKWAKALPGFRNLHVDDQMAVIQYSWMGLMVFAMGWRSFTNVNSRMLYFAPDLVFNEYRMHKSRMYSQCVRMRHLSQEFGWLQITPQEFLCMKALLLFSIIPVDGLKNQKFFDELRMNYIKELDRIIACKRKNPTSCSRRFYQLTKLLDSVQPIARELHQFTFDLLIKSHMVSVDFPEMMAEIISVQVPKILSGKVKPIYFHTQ
# Procedure, shortened: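 Stimulation of an AR-responsive β-lactamase reporter in GripTite HEK293 cells was measured after 16 h compound exposure at 37 °C, via CCF4 fluorescence after 2 h RT. EC50 from Hill fits, normalized to R1881 at 30 nM.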
compound,measurement,setting,value
Nc1nc2c(ncn2CCC(CO)CO)c(=O)[nH]1,Potency,[1],inactive
CC(=O)CCC(=O)O,Potency,[1],inactive
c1ccc(CN(CC2=NCCN2)c2ccccc2)cc1,Potency,[1],inactive
same,outcome,[2],inactive
CC12CCC(CC1)C(C)(C)O2,Potency,[1],inactive
same,outcome,[3],inactive
same,outcome,[4],inactive
CCCCC(CC)COC(=O)c1ccccc1O (centres undefined),Potency,[1],inactive
same,outcome,[3],inactive
same,outcome,[4],inactive
O=c1cc[nH]c(=S)[nH]1,Potency,[1],inactive
Nc1ccc(S(=O)(=O)Nc2ccccc2)cc1,Potency,[1],inactive
Cc1cccc(Nc2cc(Cl)nc(SCC(=O)O)n2)c1C,Potency,[1],inactive
same,outcome,[2],inactive
same,outcome,[3],inactive
same,outcome,[4],inactive
same,activation,[5],4.07%
O=c1cc(CO)occ1O,Potency,[1],inactive
same,outcome,[2],inactive
O=C(O)c1ccccc1O,Potency,[1],inactive
CC1(C)OC(=O)NC1=O,Potency,[1],inactive
Cc1cccc(C)c1NC(=O)CN(CC(=O)O)CC(=O)O,Potency,[1],inactive
CCCCc1ncc(/C=C(\Cc2cccs2)C(=O)O)n1Cc1ccc(C(=O)O)cc1,Potency,[1],inactive
O=C(O)CC(O)C(=O)O (centres undefined),Potency,[1],inactive
Oc1cccc(O)c1,Potency,[1],inactive
same,outcome,[3],inactive
CCOc1ccc2ccccc2c1C(=O)N[C@@H]1C(=O)N2[C@@H]1SC(C)(C)[C@@H]2C(=O)O,Potency,[1],inactive
NCCNCCNCCN,Potency,[1],inactive
N[C@@H](CSCCCO)C(=O)O,Potency,[1],inactive
COc1ccccc1O,Potency,[1],inactive
same,outcome,[3],inactive
same,outcome,[4],inactive
NCCNCCNCCNCCN,Potency,[1],inactive
same,activation,[5],15.1% and -3.31%
O=C(O)CN1C(=O)c2cccc3cccc(c23)C1=O,Potency,[1],inactive
same,outcome,[2],inactive
Nc1ccc(S(=O)(=O)Nc2nccs2)cc1,Potency,[1],inactive
same,outcome,[3],inactive
same,outcome,[4],inactive
